# Screening results (PubChem)
# Sampled rows, rich in hits. Any-hit rate of the full collection: about 2.4%.
# Wnt act: activators of Wnt/beta-catenin signaling | Wnt/beta-catenin reporter cell assay, activator, plate reader | activation, % at 9.35 µM | 300,000 tested, 1.2% active | AID 743398; in the data active = activation above about 30%, passing the limit was not always enough;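 note: 0% = neutral control wells and 100% = positive control wells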
# NSD2 inh: blocks human histone methyltransferase NSD2. NSD2 peptide methylation, AlphaScreen, 120 min. inhibition, % at 12.5 µM. 310,000 tested, 0.54% active
# miR-122 sensor: blocks miR-122 activity in Huh7 sensor cells | Huh7 miR-122 Renilla luciferase sensor, 48 h; neutral wells = 0, positive control = 100 | activation (reporter increase), % at 12.5 µM | 340,000 tested, 0.3% active;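 active = mean replicate activation score at least 90 and every replicate individually at or above 90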;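 note: higher luciferase means less miR-122 activity so hits act as miR-122 inhibitors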
# DYRK1A inh: inhibitors of rat Dyrk1A kinase; ADP-Glo luminescence, NFATc1 peptide; AID 504441; 310,000 tested, 0.43% active; inhibition, % at 12.5 µM; Q63470;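 note: plate controls were vehicle with enzyme for no effect and no enzyme for full effect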
# MITF act: activators of MITF-driven TRPM1 promoter activity in SK-MEL-5 cells | SK-MEL-5 TRPM1-promoter luciferase, 24 h; % of positive control, neutral wells = 0 | activation, % at 12.5 µM | 300,000 tested, 0.75% active;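 active = mean activation of at least 80% with every replicate also reaching 80%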;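 note: 0% = neutral control wells and 100% = parthenolide positive control wells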
# GSIS activator: primary screen for activators of insulin secretion dependent on glucose, INS-1E cells, GLuc reporter luminescence; AID 743287; INS-1E GLuc reporter insulin secretion, 2-3 h; activation, % at 16.6 µM; 370,000 tested, 0.61% active;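 active = lowest replicate activation of at least 40%, so every replicate reaches that level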;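 note: 0% = median of neutral control wells and 100% = median of IBMX positive control wells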
# Active calls of the source: *; x = not tested or not shown; + = active, no number; ! = a repeat was not active; [ ] = dose if it differs, or a comment. Cut-off read from the data, not from the text of the source, unless noted: active = inhibition above about 50%; inactive = the rest.
SMILES,Wnt act,NSD2 inh,miR-122 sensor,DYRK1A inh,MITF act,GSIS activator
CCOc1ccc(NC(=S)NC(=O)c2ccco2)cc1,12.5,1.9,0.3,-4.8,89.3*,-6.1
COc1ccc2c(c1)c(=O)oc1c(C)c(OCc3ccc(C(=O)O)cc3)ccc12,x,-1.3,x,2.8,9.7,-6.8
O=C(c1cc(COc2cccc(C(F)(F)F)c2)on1)N1CCCC1,-0.5,-0.4,3.6,x,x,-10.7
Cc1nnc(SCC(=O)c2ccc(Cl)cc2)n(N)c1=O,43.0*,-4.7,x,x,13.7,2.1
COc1ccc(C2=Nn3c(nnc3-c3ccco3)SC2)cc1,x,3.9,14.3,38.0,6.2,x
Cc1cc(C)n2nc(C)c(-c3ccc(Cl)cc3)c2n1,0.3,-8.5,3.2,-2.3,-27.3,-0.8
Cc1cccc(S(=O)(=O)c2c(N)n(Cc3ccco3)c3nc4ccccc4nc23)c1,x,-1.1,63.8,0.8,x,x
Cc1ccc(C2CC(c3cccs3)=NN2S(=O)(=O)c2ccc(C)cc2)cc1 (stereo not drawn),1.4,-1.6,98.1*,x,-3.7,-5.2
C[C@H](CO)N1C[C@H](C)[C@@H](CN(C)C(=O)C2CCC2)Oc2cc(-c3ccc(C(=O)N(C)C)cc3)ccc2S1(=O)=O,x,x,12.2[16.7 µM],x,x,-6.8
Cc1sc(=NC(=O)c2ccco2)n(C)c1-c1ccc(F)cc1,x,1.9,6.8,-1.5,100.6*,x
Cn1c(=O)cc(OCCCC(=O)Nc2ccc3c(c2)OCCO3)c2ccccc21,63.9*,0.9,1.6,-1.8,-2.1,x
C[C@H]1CN([C@@H](C)CO)C(=O)c2cc(NC(=O)CCCN(C)C)ccc2O[C@H]1CN(C)C(=O)NC1CCCCC1,x,x,0.7[16.7 µM],x,x,-1.2
O=C(Cc1ccccc1)Nc1ccc(NC(=O)c2ccco2)nc1,40.3*,-0.8,-1.9,6.4,x,x
C[C@@H]1CN([C@@H](C)CO)C(=O)c2cccc(NC(=O)NC3CCCCC3)c2O[C@H]1CN(C)CC1CCCCC1,x,x,32.4[16.7 µM],x,x,5.6
Nc1[nH]n2c(=O)cc(-c3ccccc3)nc2c1N=Nc1ccccc1,x,13.4,-4.5,12.2,-6.1,x
O=C(NCc1ccncn1)[C@@H]1[C@@H](CO)[C@@H]2Cn3c(ccc(-c4ccccc4)c3=O)[C@@H]2N1CC1CC1,x,x,1.1[16.7 µM],x,x,-4.4
Brc1ccccc1-n1nnc(-c2nccs2)n1,45.1*,x,3.4,x,90.8*,29.8
Cc1nn(-c2ccccc2)c2c1C(=O)N(Cc1ccccc1)C(=O)C(C)(C)C2,x,-2.5,-0.4,2.2,0.6,-11.8
COc1ccc(C)cc1S(=O)(=O)NC1CCCCC1C (stereo not drawn),x,-3.3,132.5*,10.6,8.6,x
COc1cc(CNc2nc3ccccc3s2)cc(OC)c1OC,1.3,-0.5,1.6,-7.2,x,-9.8
COc1ccccc1C(=O)Nc1ccc2c(c1)C(=O)N(C)C[C@H](OC)[C@H](C)CN(C)[C@H](C)CO2,x,x,x,x,x,-0.9
CCc1sc(C(=O)Nc2nccs2)cc1C,46.9*,-1.9,x,1.6,55.9,27.7
CCOC(=O)c1ccc(N/C=C/C(=O)C(C)(C)C)cc1,77.6*,-2.0,x,-0.2,56.8,-22.0
COc1ccc(/C=N/Nc2ncnc3c2[nH]c2ccccc23)c(OC)c1OC,x,-0.8,0.3,3.7,-15.9,68.4*
O=C(Nc1ccc(-c2ccc(N3CCCCC3)nn2)cc1)c1ccco1,22.1,32.3,-6.8,2.3,98.6*,8.2
SMILES,Wnt act,NSD2 inh,miR-122 sensor,DYRK1A inh,MITF act,GSIS activator
O=C1c2sc3nc4n(c(=O)c3c2CCC1Br)CCCCC4 (stereo not drawn),x,+,-4.9,4.4,21.2,x
COc1ccc(NC(=O)N(C)C[C@H]2Oc3ccc(NC(=O)CCCCCC(=O)Nc4ccccc4N)cc3CC(=O)N([C@@H](C)CO)C[C@H]2C)cc1,x,x,-4.0[16.7 µM],x,x,20.9
C[C@@H]1CN([C@@H](C)CO)C(=O)c2cccc(NS(=O)(=O)c3ccc(F)cc3)c2O[C@H]1CN(C)S(=O)(=O)c1ccc(F)cc1,x,x,-6.1[16.7 µM],x,x,18.1
CN(C)CC(=O)Nc1ccc2c(c1)[C@H]1C[C@@H](CC(=O)NCc3cccnc3)O[C@@H](CO)[C@H]1O2,x,x,4.0[16.7 µM],x,x,12.2
COc1c(C)oc2cc(O)ccc2c1=O,-2.6,0.0,x,3.5,-4.1,0.6
CN(C)P(=O)(Nc1cccc2ccccc12)Nc1cccc2ccccc12,-10.9,-1.8,1.5,-1.3,x,20.0
C[C@@H]1CN(C)C(=O)c2cccc(NS(C)(=O)=O)c2O[C@H]1CN(C)C,x,x,x,x,x,10.0
C[C@H]1CN([C@@H](C)CO)C(=O)c2ccccc2-c2ccccc2CO[C@@H]1CN(C)S(=O)(=O)c1cccs1,x,x,x,x,x,3.8
C[C@@H]1CCCCO[C@@H](CN(C)Cc2ccc(C(=O)O)cc2)[C@@H](C)CN([C@@H](C)CO)C(=O)c2cc(NC(=O)Nc3cccc4ccccc34)ccc2O1,x,x,2.0[16.7 µM],x,x,-11.6
Cc1ccc(Nc2ncnc(-n3cccc3)n2)cc1Cl,52.9*,-1.5,x,4.4,40.8,x
O=C(Nc1cccc2nsnc12)c1ccc2c(c1)OCCO2,x,-15.9,2.0,14.5,22.5,x
Cc1ccc(C(=O)NC2CCCCCCC2)cc1S(=O)(=O)N1CCOCC1,10.1,-1.1,x,6.6,76.9,1.1
Cc1cc2n(n1)SC(Nc1cccc3ccccc13)N2 (stereo not drawn),47.1*,7.4,7.5,2.9,0.8,x
CC(C)(C)c1cc(NC(=O)c2cccs2)no1,31.5*,-2.6,x,-0.6,62.7,3.7
Cn1c(=O)c([N+](=O)[O-])c(NC2CCS(=O)(=O)C2)c2ccccc21 (stereo not drawn),5.6,0.1,x,x,-1.0,x
C[C@H]1CN([C@@H](C)CO)C(=O)Cc2cc(NC(=O)CCC(F)(F)F)ccc2O[C@H]1CN(C)C,x,x,1.0[16.7 µM],x,x,8.3
COC(=O)c1nn(-c2ccc(C)cc2)c2nnc(Cc3ccccc3)c(=O)n12,36.7*,-0.2,x,-0.9,-0.8,7.7
O=C(NC1CCC1)[C@@H]1[C@@H](CO)[C@@H]2Cn3c(ccc(-c4ccccc4)c3=O)[C@@H]2N1CC1CC1,x,x,x,x,x,5.9
COCC(=O)Nc1ccc2c(c1)[C@H]1C[C@@H](CC(=O)NCc3ccc(OC)cc3)O[C@H](CO)[C@H]1O2,x,x,-7.4[16.7 µM],x,x,-3.1
O=C(CSc1ccccc1)Nc1ccc2c(c1)OCCO2,33.3*,-1.0,-3.3,7.7,50.1,-19.7
O=C(Nc1ccc(NC(=O)c2ccco2)cc1)c1ccco1,9.2,21.4,x,-2.5,52.9,4.6
Cc1nc(-c2ccc(NC(=O)c3ccco3)cc2)cs1,-9.4,-1.7,1.9,11.4,-69.6,9.2
O=C(N[C@H]1/C=C\[C@@H](O)CCCC1)OCc1ccccc1,4.1,x,-1.9,2.8,97.8*,0.5
Cc1ccc(S(=O)(=O)Nc2ccc3c(c2)C(=O)N([C@@H](C)CO)C[C@H](C)[C@@H](CN(C)Cc2ccncc2)OCCCC[C@@H](C)O3)cc1,x,x,-3.9[16.7 µM],x,x,-20.6
